In PubChem BioAssay (NCI):
The panel holds about 83,000 compounds, 20% with a hit somewhere; the sample as a whole holds those more often.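 Cell lines were cultured in 96-well plates, exposed to a single compound concentration, and assessed for percent growth 48 hours later.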 Calls of active or inactive are those of the source. Rule for the calls: active = growth percent below 10; inactive = the rest.

Experiments:
Experiment in all cases: NCI-60 one-dose screen, 48 h (100 = growth as untreated, 0 = no growth, -100 = all killed)
Conditions in all cases: 10 µM unless noted
NCI-H23 lung = system: NCI-H23 lung
NCI-H226 lung = system: NCI-H226 lung
NCI-H322M lung = system: NCI-H322M lung
HOP-62 NSCLC = system: HOP-62 NSCLC
HOP-92 NSCLC = system: HOP-92 NSCLC
A549/ATCC NSCLC = system: A549/ATCC NSCLC
786-0 renal = system: 786-0 renal
COLO 205 colon = system: COLO 205 colon
DU-145 prostate = system: DU-145 prostate
K-562 leukemia = system: K-562 leukemia
MALME-3M melanoma = system: MALME-3M melanoma
MDA-MB-231 breast = system: MDA-MB-231 breast
RXF 393 renal = system: RXF 393 renal
SF-268 CNS = system: SF-268 CNS
SF-295 CNS = system: SF-295 CNS
SF-539 CNS = system: SF-539 CNS
UACC-257 melanoma = system: UACC-257 melanoma
M14 melanoma = system: M14 melanoma
NCI-H460 lung = system: NCI-H460 lung
NCI-H522 lung = system: NCI-H522 lung

Measured: growth

Oc1ccc(Br)cc1Sc1cc(Br)ccc1O
active: NCI-H23 lung 9.64%
inactive: NCI-H226 lung 98.2% | NCI-H322M lung 92% | HOP-62 NSCLC 84.7% | HOP-92 NSCLC 22.1% | A549/ATCC NSCLC 50.6% | 786-0 renal 100% | COLO 205 colon 113% | DU-145 prostate 76.4% | K-562 leukemia 49.2% | MALME-3M melanoma 40.9% | MDA-MB-231 breast 56.7% | RXF 393 renal 76.8% | SF-268 CNS 55.3% | SF-295 CNS 98.9% | SF-539 CNS 45.3% | UACC-257 melanoma 52.1% | M14 melanoma 39.9%

CCCc1cc(=O)oc2c3c(c4c(c12)OC(C)(C)CC4)OC(C)[C@H](C)[C@@H]3O (stereo not given in full)
inactive: NCI-H23 lung 81.4% | NCI-H226 lung 81.1% | NCI-H322M lung 106% | NCI-H460 lung 85.7% | NCI-H522 lung 57.7% | A549/ATCC NSCLC 72% | 786-0 renal 86.4% | COLO 205 colon 96.1% | DU-145 prostate 104% | K-562 leukemia 71.2% | MALME-3M melanoma 139% | MDA-MB-231 breast 79.9% | RXF 393 renal 77.5% | SF-268 CNS 94.4% | SF-295 CNS 44.5% | SF-539 CNS 108% | UACC-257 melanoma 104% | M14 melanoma 102%
active: HOP-92 NSCLC -1.36%

O=C(NNc1ccccc1)OCc1ccccc1
inactive: NCI-H23 lung 103% | NCI-H226 lung 97.7% | HOP-62 NSCLC 100% | NCI-H460 lung 79.5% | HOP-92 NSCLC 82% | NCI-H522 lung 82.1% | A549/ATCC NSCLC 70.7% | 786-0 renal 78.2% | COLO 205 colon 97.6% | DU-145 prostate 69.1% | MALME-3M melanoma 121% | MDA-MB-231 breast 74.4% | RXF 393 renal 119% | SF-268 CNS 63% | SF-295 CNS 58% | SF-539 CNS 97.1% | UACC-257 melanoma 92.4% | M14 melanoma 17.6%
active: K-562 leukemia 3.91%

Oc1c(C(Nc2ccccc2)c2ccccc2)ccc2cccnc12 (stereo not given)
inactive: NCI-H23 lung 51% | NCI-H226 lung 33.2% | HOP-62 NSCLC 24.1% | NCI-H460 lung 20.7% | HOP-92 NSCLC 19.9% | A549/ATCC NSCLC 37.3% | 786-0 renal 39.3% | COLO 205 colon 16.8% | DU-145 prostate 57.8% | K-562 leukemia 32.1% | MALME-3M melanoma 87.6% | RXF 393 renal 74.9% | SF-268 CNS 33.4% | SF-539 CNS 27.2% | UACC-257 melanoma 64.3% | M14 melanoma 45.8%
active: NCI-H522 lung 4.85% | SF-295 CNS 6.25%

CCOC(=O)c1[nH]c(C#N)c(C(=O)OCC)c1C
inactive: NCI-H23 lung 101% | NCI-H226 lung 95.9% | HOP-62 NSCLC 101% | NCI-H460 lung 114% | NCI-H522 lung 97.9% | A549/ATCC NSCLC 98% | 786-0 renal 86.9% | COLO 205 colon 131% | DU-145 prostate 106% | MALME-3M melanoma 109% | MDA-MB-231 breast 102% | RXF 393 renal 90.5% | SF-268 CNS 111% | SF-295 CNS 89.3% | SF-539 CNS 104% | UACC-257 melanoma 104% | M14 melanoma 109%

CCCOC(=O)c1nc(N(CC2CCCCC2)C(=O)NC)sc1/N=C/c1ccccc1
active: NCI-H460 lung 2.34% | NCI-H522 lung -18.4% | 786-0 renal 9.27% | K-562 leukemia 2.2% | RXF 393 renal -8.78% | SF-539 CNS -27.9% | M14 melanoma 6.82%
inactive: NCI-H23 lung 31.1% | NCI-H226 lung 56.8% | HOP-62 NSCLC 25.5% | HOP-92 NSCLC 15.5% | A549/ATCC NSCLC 13.6% | COLO 205 colon 18.6% | DU-145 prostate 44.7% | MALME-3M melanoma 12.4% | SF-268 CNS 32% | SF-295 CNS 15.1% | UACC-257 melanoma 37.5%

Nc1cccc2cccc([N+](=O)[O-])c12
inactive: NCI-H23 lung 101% | NCI-H226 lung 94.8% | HOP-62 NSCLC 97.8% | NCI-H460 lung 112% | NCI-H522 lung 104% | A549/ATCC NSCLC 106% | 786-0 renal 100% | COLO 205 colon 94.1% | DU-145 prostate 118% | MALME-3M melanoma 111% | RXF 393 renal 110% | SF-268 CNS 109% | SF-295 CNS 95.6% | SF-539 CNS 113% | UACC-257 melanoma 100% | M14 melanoma 107%

O=[N+]([O-])/C(=C/c1ccccc1)c1ccccc1
inactive: NCI-H23 lung 99.4% | NCI-H226 lung 97.5% | NCI-H460 lung 102% | HOP-92 NSCLC 99.9% | NCI-H522 lung 83% | A549/ATCC NSCLC 101% | 786-0 renal 97.9% | COLO 205 colon 112% | DU-145 prostate 106% | K-562 leukemia 98.3% | MALME-3M melanoma 98.7% | MDA-MB-231 breast 112% | RXF 393 renal 97.1% | SF-268 CNS 106% | SF-295 CNS 98.9% | SF-539 CNS 96% | UACC-257 melanoma 103% | M14 melanoma 101%

CC(=O)OC1CC2CCC1(C)C2(C)C (stereo not given)
inactive: NCI-H23 lung 104% | NCI-H226 lung 103% | NCI-H460 lung 105% | HOP-92 NSCLC 84.1% | A549/ATCC NSCLC 101% | 786-0 renal 111% | COLO 205 colon 108% | DU-145 prostate 110% | MALME-3M melanoma 98.7% | MDA-MB-231 breast 101% | RXF 393 renal 114% | SF-268 CNS 104% | SF-295 CNS 94.5% | SF-539 CNS 104% | UACC-257 melanoma 99.6% | M14 melanoma 106%

O=C(/C=C/c1ccccc1)c1ccccc1O
inactive: NCI-H23 lung 82.3% | NCI-H226 lung 91.6% | HOP-62 NSCLC 103% | NCI-H460 lung 93.2% | HOP-92 NSCLC 74.4% | NCI-H522 lung 69.6% | A549/ATCC NSCLC 83.9% | 786-0 renal 79.7% | COLO 205 colon 105% | K-562 leukemia 51.6% | MALME-3M melanoma 97.2% | MDA-MB-231 breast 91.5% | RXF 393 renal 65.7% | SF-268 CNS 85.2% | SF-295 CNS 94.8% | SF-539 CNS 89.9% | UACC-257 melanoma 91.8% | M14 melanoma 92.3%

O=C1C=CC(=O)N1c1ccccc1
inactive: NCI-H23 lung 98.2% | NCI-H226 lung 87.7% | HOP-62 NSCLC 92% | NCI-H460 lung 110% | A549/ATCC NSCLC 102% | 786-0 renal 94.5% | DU-145 prostate 109% | K-562 leukemia 52.6% | MALME-3M melanoma 101% | MDA-MB-231 breast 78.6% | RXF 393 renal 88.7% | SF-268 CNS 112% | SF-539 CNS 100% | UACC-257 melanoma 96.9% | M14 melanoma 94.2%
active: NCI-H522 lung -51.8%

O=[N+]([O-])c1ccc(N2CCN(Cc3ccccc3)CC2)c2c1no[n+]2[O-]
inactive: NCI-H23 lung 13% | NCI-H322M lung 69.7% | HOP-92 NSCLC 25.6% | DU-145 prostate 26.8% | MALME-3M melanoma 13.5% | UACC-257 melanoma 55.9% | M14 melanoma 30.3%
active: HOP-62 NSCLC -31.7% | NCI-H460 lung -70.8% | NCI-H522 lung -74.1% | A549/ATCC NSCLC -40.2% | 786-0 renal -4.19% | COLO 205 colon -88.2% | K-562 leukemia -43.5% | MDA-MB-231 breast -3.1% | RXF 393 renal -5.34% | SF-268 CNS -1.56% | SF-295 CNS 6.45% | SF-539 CNS 0.0788%

CCCCCCCCCCCCCCCCCC[S+](C)CC (stereo not given)
active: COLO 205 colon -38% | MDA-MB-231 breast -2.38% | RXF 393 renal -81% | M14 melanoma 4.94%
inactive: NCI-H23 lung 36.3% | NCI-H226 lung 17.5% | HOP-62 NSCLC 15.6% | NCI-H460 lung 33.6% | HOP-92 NSCLC 27.3% | NCI-H522 lung 30.2% | A549/ATCC NSCLC 42.3% | 786-0 renal 29.1% | DU-145 prostate 64.3% | K-562 leukemia 47.9% | SF-268 CNS 30.6% | SF-295 CNS 68.8% | SF-539 CNS 31% | UACC-257 melanoma 45.8%

O=C1C=Cc2ccccc2/C1=C/c1nc(-c2ccccc2)oc1O
inactive: NCI-H23 lung 82.1% | NCI-H226 lung 73% | HOP-62 NSCLC 88.1% | NCI-H460 lung 98.5% | HOP-92 NSCLC 103% | NCI-H522 lung 90.3% | A549/ATCC NSCLC 107% | 786-0 renal 107% | COLO 205 colon 87.5% | K-562 leukemia 96.8% | MALME-3M melanoma 74.4% | MDA-MB-231 breast 73.6% | RXF 393 renal 101% | SF-268 CNS 84.8% | SF-295 CNS 101% | SF-539 CNS 87.7% | UACC-257 melanoma 105% | M14 melanoma 93.5%

CN(C)c1ccc(/C=C/c2nccc3ccccc23)cc1
inactive: NCI-H23 lung 81.9% | NCI-H226 lung 71.6% | HOP-62 NSCLC 87.9% | NCI-H460 lung 74.3% | HOP-92 NSCLC 68.2% | A549/ATCC NSCLC 85.6% | 786-0 renal 103% | COLO 205 colon 91.4% | DU-145 prostate 101% | K-562 leukemia 92.8% | MALME-3M melanoma 110% | MDA-MB-231 breast 51.3% | RXF 393 renal 102% | SF-268 CNS 97.2% | SF-295 CNS 79.1% | SF-539 CNS 99% | M14 melanoma 88.8%

COc1cccc2c1C(=O)c1c(O)c3c(c(O)c1C2=O)C[C@@](O)(C(=O)CO)C[C@@H]3OC1CC(OC(C)=O)C(OC(C)=O)C(C)O1 (stereo not given in full)
active: NCI-H226 lung -73.3% | NCI-H322M lung -12.8% | HOP-62 NSCLC -25.6% | NCI-H460 lung -56.2% | HOP-92 NSCLC -28.9% | NCI-H522 lung -34% | A549/ATCC NSCLC -44.6% | 786-0 renal -17.3% | COLO 205 colon -6.8% | DU-145 prostate -50.9% | K-562 leukemia -34.2% | MALME-3M melanoma -83% | MDA-MB-231 breast 9.19% | RXF 393 renal -31.3% | SF-268 CNS -22.3% | SF-295 CNS -30.2% | SF-539 CNS -34.4% | UACC-257 melanoma -27.7% | M14 melanoma -12.5%

O=[n+]1c2ccccc2n([O-])c2cc(Cl)ccc21
inactive: NCI-H23 lung 91.3% | NCI-H322M lung 98.5% | HOP-62 NSCLC 77.4% | NCI-H460 lung 42.7% | NCI-H522 lung 72% | 786-0 renal 32.1% | COLO 205 colon 76.5% | DU-145 prostate 94.9% | K-562 leukemia 45.3% | MALME-3M melanoma 85.1% | MDA-MB-231 breast 87.6% | SF-268 CNS 28.1% | SF-295 CNS 63.5% | SF-539 CNS 53.1% | UACC-257 melanoma 80.7% | M14 melanoma 104%
